Assay results taken from paper PMC3218832.

Experiments:
Experiment in all cases: protein binding microarray; high values mean tight binding
Conditions in all cases: dsDNA, one strand shown
[1] = target: RELARELA (p65 homodimer) (Homo sapiens, UniProt Q04206 1-307)
[2] = target: p50p50 homodimer (Homo sapiens, UniProt P19838 7-356)
[3] = target: T1, p52p52 homodimer (Homo sapiens, UniProt Q00653 4-332)
T1 sequence: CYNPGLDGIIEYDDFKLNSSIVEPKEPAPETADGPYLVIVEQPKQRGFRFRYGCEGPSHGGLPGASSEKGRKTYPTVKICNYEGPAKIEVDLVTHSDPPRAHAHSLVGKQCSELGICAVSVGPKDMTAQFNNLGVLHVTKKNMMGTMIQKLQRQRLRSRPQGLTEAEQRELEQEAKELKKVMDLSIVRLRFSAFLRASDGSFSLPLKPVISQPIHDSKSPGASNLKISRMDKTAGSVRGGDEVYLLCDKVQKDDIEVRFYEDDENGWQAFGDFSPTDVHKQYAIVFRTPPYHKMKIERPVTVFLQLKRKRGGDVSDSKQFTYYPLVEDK

[4] = target: RELA (p65) subunit of heterodimer;p50 subunit (Homo sapiens;Homo sapiens, UniProt Q04206;P19838 1-307;7-356)
[5] = target: RELA (p65) subunit of heterodimer;p52 subunit (Homo sapiens;Homo sapiens, UniProt Q04206;Q00653 1-307;4-332)
[6] = target: RELB subunit;p50 subunit (Homo sapiens;Homo sapiens, UniProt Q01201;P19838 120-401;7-356)
[7] = target: T2, RELB subunit;p52 subunit (Homo sapiens;Homo sapiens, UniProt Q01201;Q00653 120-401;4-332)
T2 sequence 1: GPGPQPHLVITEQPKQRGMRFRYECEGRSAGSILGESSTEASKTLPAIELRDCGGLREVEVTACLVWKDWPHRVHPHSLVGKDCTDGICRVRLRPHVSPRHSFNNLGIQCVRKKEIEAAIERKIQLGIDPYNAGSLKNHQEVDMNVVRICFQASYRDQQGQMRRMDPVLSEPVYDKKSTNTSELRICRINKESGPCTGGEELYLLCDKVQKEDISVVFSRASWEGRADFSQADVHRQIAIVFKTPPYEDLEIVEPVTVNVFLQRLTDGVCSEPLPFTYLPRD
T2 sequence 2: T1 sequence

[8] = target: C-Rel subunit;p50 subunit (Homo sapiens;Homo sapiens, UniProt Q04864;P19838 1-285;7-356)
[9] = target: T3, C-Rel subunit;p52 subunit (Homo sapiens;Homo sapiens, UniProt Q04864;Q00653 1-285;4-332)
T3 sequence 1: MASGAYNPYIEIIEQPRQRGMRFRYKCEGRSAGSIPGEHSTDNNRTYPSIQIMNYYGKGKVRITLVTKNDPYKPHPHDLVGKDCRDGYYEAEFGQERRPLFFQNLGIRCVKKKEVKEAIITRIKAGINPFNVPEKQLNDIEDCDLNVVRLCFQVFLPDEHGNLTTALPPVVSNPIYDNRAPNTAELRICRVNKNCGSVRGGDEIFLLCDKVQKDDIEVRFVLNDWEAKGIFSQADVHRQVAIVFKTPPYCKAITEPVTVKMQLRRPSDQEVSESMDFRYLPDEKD
T3 sequence 2: T1 sequence

Sequence of RELARELA (p65 homodimer) (Q04206 1-307): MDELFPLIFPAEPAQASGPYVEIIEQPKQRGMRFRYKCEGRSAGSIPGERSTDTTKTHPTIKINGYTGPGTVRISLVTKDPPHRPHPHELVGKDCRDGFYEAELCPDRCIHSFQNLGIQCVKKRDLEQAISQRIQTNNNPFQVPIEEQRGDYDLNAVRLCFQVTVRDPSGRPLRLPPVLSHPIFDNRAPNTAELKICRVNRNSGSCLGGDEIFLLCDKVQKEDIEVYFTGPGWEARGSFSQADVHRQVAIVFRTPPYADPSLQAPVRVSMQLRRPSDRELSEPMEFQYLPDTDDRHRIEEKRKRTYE
Sequence of RELA (p65) subunit of heterodimer;p50 subunit (Q04206 1-307, chain 1 of 2): as the sequence (Q04206 1-307) above
Sequence of RELA (p65) subunit of heterodimer;p50 subunit (P19838 7-356, chain 2 of 2): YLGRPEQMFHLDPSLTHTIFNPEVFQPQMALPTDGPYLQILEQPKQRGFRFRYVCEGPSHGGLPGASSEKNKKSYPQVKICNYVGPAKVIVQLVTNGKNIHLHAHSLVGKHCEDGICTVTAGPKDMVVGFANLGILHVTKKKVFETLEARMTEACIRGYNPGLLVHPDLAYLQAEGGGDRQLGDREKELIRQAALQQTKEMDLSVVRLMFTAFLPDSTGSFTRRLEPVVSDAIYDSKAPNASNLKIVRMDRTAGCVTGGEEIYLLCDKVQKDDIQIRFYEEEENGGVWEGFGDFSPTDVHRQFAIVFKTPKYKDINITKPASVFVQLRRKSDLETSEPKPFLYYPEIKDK
Sequence of p50p50 homodimer (P19838 7-356): as the sequence (P19838 7-356, chain 2 of 2) above

| Sequence | binding signal [1] [z-score] | binding signal [2] [z-score] | binding signal [3] [z-score] | binding signal [4] [z-score] | binding signal [5] [z-score] | binding signal [6] [z-score] | binding signal [7] [z-score] | binding signal [8] [z-score] | binding signal [9] [z-score] |
| --- | --- | --- | --- | --- | --- | --- | --- | --- | --- |
| AGATTGGTCCT | -0.38 | -1.15 | -0.549 | -1.18 | -0.788 | -0.729 | -0.656 | -1.35 | -0.852 |
| CGGGGTCTCCT | -0.0145 | 0.0717 | 0.00961 | -0.308 | -0.191 | -0.332 | -0.207 | -0.336 | 0.0688 |
| AAATAACCCCC | 0.321 | 1.39 | 1.6 | 1.69 | 1.48 | 1.69 | 1.68 | 1.32 | 1.39 |
| CAATATTTCCC | 2.26 | 1.03 | 0.706 | 1.27 | 1.06 | 0.775 | 0.965 | 1.45 | 1.08 |
| GAGAAGATCCC | -0.164 | -0.0695 | -0.271 | -0.131 | -0.161 | -0.259 | -0.387 | -0.311 | -0.307 |
| CGGAATCCCCT | 2.17 | 1.6 | 2.39 | 2.3 | 2.13 | 2.43 | 2.22 | 1.83 | 2.31 |
| AAAGTCTCCCC | 0.367 | 0.818 | 0.559 | 0.733 | 0.654 | 0.78 | 0.879 | 0.882 | 0.388 |
| CGGTGTCTCCC | -0.108 | -0.00286 | 0.283 | 0.0635 | 0.211 | -0.121 | 0.143 | -0.0512 | 0.354 |
| CAAAGTACCCC | 0.144 | 0.83 | 0.509 | 0.648 | 0.795 | 1.07 | 1.19 | 0.721 | 0.588 |
| CGGTGCCTCCT | -0.441 | -0.702 | -0.485 | -0.873 | -0.611 | -0.763 | -0.769 | -1.19 | -0.785 |
| CGGAGCGCCCT | -0.577 | -1.84 | -0.701 | -0.94 | -0.911 | -1.13 | -0.954 | -1.21 | -1.01 |
| CGAATGATCCT | -0.807 | -1.92 | -0.659 | -0.966 | -0.935 | -1.16 | -0.928 | -1.72 | -0.968 |
| CGGGTTATCCC | 1.55 | 0.247 | 1.5 | 0.634 | 0.988 | 0.155 | 0.698 | 0.306 | 0.791 |
| CAGGGTCCCCC | -0.42 | 0.876 | 0.451 | 1.23 | 0.881 | 1.22 | 1.39 | 0.998 | 0.408 |
| GGAGTCACCCT | -0.674 | -0.676 | -0.345 | -0.224 | -0.5 | -0.378 | -0.661 | -0.396 | -0.585 |
